MOR-DOR ag-1: agonists of human mu-delta opioid receptor heterodimerization. 0.3% of 340,000 active. AID 504326. cells, OPRM1-OPRD1 heterodimerization, luminescence. P35372+P41143. activation, % at 9.3 µM
HTR5A inv ctr: HTR5A inverse agonism, opioid heterodimer counter-screen. HTR5A cell line, luminescence. inhibition, % at 9.3 µM. 0.083% of 340,000 active. AID 504634; in the data active = inhibition mostly above about 23%, no sharp cut-off; inactive = mostly below about 18%
Target sequence (P47898 whole entry, looked up): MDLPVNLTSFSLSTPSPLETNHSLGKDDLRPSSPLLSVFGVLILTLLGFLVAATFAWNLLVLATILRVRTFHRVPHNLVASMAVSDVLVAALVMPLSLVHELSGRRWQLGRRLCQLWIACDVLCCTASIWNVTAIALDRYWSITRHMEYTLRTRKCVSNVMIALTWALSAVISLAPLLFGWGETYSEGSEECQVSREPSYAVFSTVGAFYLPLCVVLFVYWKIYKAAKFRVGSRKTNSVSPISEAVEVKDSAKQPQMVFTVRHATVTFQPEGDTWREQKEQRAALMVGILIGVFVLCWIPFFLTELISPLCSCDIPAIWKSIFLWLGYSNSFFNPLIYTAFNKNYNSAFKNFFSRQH
OPRM1-OPRD1 inv: mu-delta opioid heterodimer inverse agonism. P35372+P41143. inhibition, % at 9.3 µM. AID 504357. cell-based MOR-DOR heterodimer luminescence. 0.21% of 340,000 active; in the data active = inhibition above about 22%, passing the limit was not always enough
HTR5A ag ctr: HTR5A agonism, opioid heterodimer counter-screen. P47898. HTR5A agonist assay, luminescence, cell-based. activation, % at 9.3 µM. 0.61% of 340,000 active; in the data active = activation mostly above about 9.5%, no sharp cut-off; inactive = mostly below about 7.6%
MOR-DOR ag-2: promotes OPRM1-OPRD1 heterodimerization in HTR5A counter-screen | shares compounds with HTR5A ag ctr | U2OS counter-screen cells, complementation luminescence, 3 h | activation, % at 9.3 µM | 13% of 800 active | AID 504913
HTR5A ag conf: confirmation of human HTR5A agonists; shares compounds with HTR5A ag ctr; HTR5A agonist cell assay, luminescence; activation, % at 9.3 µM; 17% of 800 active; AID 504915; in the data active = activation above about 17%
Large screens that a line does not name were inactive (follow-up assays come after a bar, where shown). An excerpt weighted towards active compounds, which were near 1.1% of everything screened. Rule as the data show it, unless noted: active = activation above about 18%; inactive = the rest.

Cc1cc(C(=O)CSc2nc(N)cc(=O)[nH]2)c(C)n1CC1CCCO1 (centres undefined)	none
CN1CCc2c(sc(NC(=O)C3COc4ccccc4O3)c2C(N)=O)C1 (centres undefined)	HTR5A ag ctr 17 | MOR-DOR ag-2 inactive | HTR5A ag conf 52
NS(=O)(=O)c1ccc(CCNC(=O)C2CCN(C(=O)Nc3ccccc3)CC2)cc1	none
O=C(OCCN1CCN(C2=NS(=O)(=O)c3ccccc32)CC1)c1cccc(Br)c1	none
Cc1ccc(SCCC(=O)Nc2ccccc2C(=O)NC(C)C)cc1	HTR5A ag ctr 17 | MOR-DOR ag-2 inactive | HTR5A ag conf inactive
CCN1CCc2c(sc(NC(=O)c3ccc(S(=O)(=O)N(CC)c4ccccc4)cc3)c2C(N)=O)C1	none
Cc1nn(-c2ccc(Cl)cc2)c2sc(C(=O)N3CCN(c4ccccn4)CC3)cc12	HTR5A ag ctr 22 | MOR-DOR ag-2 inactive | HTR5A ag conf inactive
COc1ccc(C(=O)Nc2cccnc2)cc1S(=O)(=O)N1CCOCC1	HTR5A ag ctr 16 | MOR-DOR ag-2 inactive | HTR5A ag conf inactive
O=C1OCCC1Sc1nnc(-c2cccs2)n1Cc1ccccc1 (centres undefined)	HTR5A ag ctr 15 | MOR-DOR ag-2 inactive | HTR5A ag conf inactive
O=C(CN1CCc2ccccc2C1)Nc1ccccc1C(=O)NC1CC1	none
COc1ccccc1C(CNC(=O)c1cccc(S(=O)(=O)Nc2ccc(C)cc2)c1)N1CCCC1 (centres undefined)	HTR5A ag ctr 25 | MOR-DOR ag-2 inactive | HTR5A ag conf 34
CCCOc1ccc(/C=C/C(=O)NC2CCCCC2)cc1	none
CCN1CCc2c(sc(NC(=O)Cc3ccccc3)c2C(N)=O)C1	none
C=CCN(c1ccccc1)S(=O)(=O)c1cccc(C(=O)N2CCCC2)c1	HTR5A ag ctr 15 | MOR-DOR ag-2 47 | HTR5A ag conf inactive
O=c1[nH]cnc(O)c1C(c1ccc(Br)cc1)c1c(O)nc[nH]c1=O	none
CCOC(=O)C(C)Oc1cccc2c(=O)n(CC(=O)Nc3ccc4c(c3)OCCO4)ccc12 (centres undefined)	none
COc1ccc(C(=O)Cc2ccc(OC)c(OC)c2)c(OC)c1	HTR5A ag ctr 19 | MOR-DOR ag-2 inactive | HTR5A ag conf inactive
O=C(Nc1nnc(SCC(=O)N2CCOCC2)s1)C1CC(=O)N(c2ccccc2)C1 (centres undefined)	HTR5A ag ctr 17 | MOR-DOR ag-2 32 | HTR5A ag conf inactive
COc1ccc(C2=NOC(Cn3nc(C(=O)NCC4CC4)cc3-c3ccccc3)C2)cc1 (centres undefined)	none
Cc1[nH]nc(-c2ccc(OCc3cnn(-c4ccccc4)c3)c(C)c2O)c1Oc1ccccc1	HTR5A ag ctr 22 | MOR-DOR ag-2 19 | HTR5A ag conf inactive
CCCCCCCCCCn1c2c(c(=N)c3c1CCC3)CCC2	HTR5A ag ctr 35 | MOR-DOR ag-2 inactive | HTR5A ag conf inactive
COc1ccc(C)cc1S(=O)(=O)N(C)CC(=O)NCc1ccncc1	none
O=C(c1ccco1)N1CCN(C(=O)c2cc(-c3ccncc3)nc3ccc(Br)cc23)CC1	none
Cc1cc(C(=O)COC(=O)C2=COCCO2)c(C)n1-c1cccc(F)c1	HTR5A ag ctr 16 | MOR-DOR ag-2 inactive | HTR5A ag conf inactive
O=C(NC1CCCCC1)c1cc2ccccc2cc1O	HTR5A ag ctr 17 | MOR-DOR ag-2 inactive | HTR5A ag conf inactive
COc1ccc(CN(C(=O)c2cc(=O)c3ccccc3o2)C2CCS(=O)(=O)C2)cc1 (centres undefined)	none
OCC#CCSc1nnc(-c2ccncc2)o1	HTR5A ag ctr 16 | MOR-DOR ag-2 20 | HTR5A ag conf inactive
O=S(=O)(N[C@H](CO)Cc1ccccc1)c1ccc(Br)cc1F	none
Cc1nc2ccccc2c2oc(C(=O)Nc3ccc4c(c3)OCCO4)cc12	none
O=C1c2ccccc2C(=O)N1CCOc1ccccc1Cl	none
COc1ccccc1-c1ccc(SCc2ccc(C)cc2)nn1	none
Cc1ccc2[nH]c(=O)c3cc(C(=O)N(CCCOC(C)C)Cc4ccco4)sc3c2c1	HTR5A ag ctr 27 | MOR-DOR ag-2 inactive | HTR5A ag conf inactive
COc1ccc(CNC(=O)c2ccc3nccnc3c2)cc1	HTR5A ag ctr 19 | MOR-DOR ag-2 inactive | HTR5A ag conf inactive
O=C(O)c1sc2cc(C(F)(F)F)cnc2c1-c1ccccn1	none
CNC(=O)c1c[nH]c2ccc(S(=O)(=O)Nc3cccc(SC)c3)cc2c1=O	none
CN(c1ccc(OCC(=O)N2CCCC2)cc1)S(=O)(=O)c1ccc(Cl)cc1	HTR5A ag ctr 17 | MOR-DOR ag-2 inactive | HTR5A ag conf inactive
O=C(CCCCCn1c(SCC(=O)c2ccccc2)nc2ccccc2c1=O)NCc1ccco1	HTR5A ag ctr 21 | MOR-DOR ag-2 59 | HTR5A ag conf 29
O=C(CSc1ccc2c(c1)OCCO2)Nc1ccc(Cl)cn1	none
COc1cccc(-c2sc3ccccc3c2-c2ccc(OCCN3CCCCC3)cc2)c1	HTR5A ag ctr 17 | MOR-DOR ag-2 inactive | HTR5A ag conf inactive
CCCCNC(=S)NNC(=O)CCn1cc(C)cn1	none
Cc1ccccc1C(=O)c1cccn1CC(=O)NCc1ccc2c(c1)OCO2	HTR5A ag ctr 17 | MOR-DOR ag-2 inactive | HTR5A ag conf 24
O=S(=O)(c1ccc(S(=O)(=O)N2CCCN(Cc3ccccc3)C2)cc1)N1CCCCCC1	HTR5A ag ctr 15 | MOR-DOR ag-2 inactive | HTR5A ag conf inactive
O=C(O)c1cc(Cl)c(Cl)cc1C(=O)N(Cc1ccccc1)Cc1ccccc1	none
O=C(CSc1ccc2c(c1)OCCO2)Nc1ccc(N2CCOCC2)cc1	none
CCc1cccc(C)c1NC(=O)CN1C(=O)NC(CCc2ccccc2)C1=O (centres undefined)	none
COc1ccc(CNC(=O)CN(CC2CCCO2)C(=O)CNS(=O)(=O)c2ccccc2)cc1 (centres undefined)	HTR5A ag ctr 17 | MOR-DOR ag-2 inactive | HTR5A ag conf inactive
C/C=C/C=[N+](\[O-])C(C)/C(=N/O)c1ccc(F)cc1 (centres undefined)	HTR5A ag ctr 17 | MOR-DOR ag-2 inactive | HTR5A ag conf inactive
Cc1cc(C)c(S(=O)(=O)Nc2ccc(-c3cn4ccccc4n3)cc2)c(C)c1	HTR5A ag ctr 14 | MOR-DOR ag-2 inactive | HTR5A ag conf 40
O=C(Nc1ccc(N2CCN(C(=O)c3cccs3)CC2)cc1)c1ccc(Br)o1	HTR5A ag ctr 16 | MOR-DOR ag-2 inactive | HTR5A ag conf inactive
CN(Cc1nc2ccccc2c(=O)[nH]1)C(=O)c1ccc(S(=O)(=O)N2CCCC2)cc1	none
COc1ccc(NC(=O)CN(C)C(=O)C2CC(=O)N(c3cccc4ccccc34)C2)cc1 (centres undefined)	HTR5A ag ctr 16 | MOR-DOR ag-2 inactive | HTR5A ag conf inactive
CC(C)(C)c1ccc(Oc2ccc(NC(=O)c3ccco3)cn2)cc1	HTR5A ag ctr 16 | MOR-DOR ag-2 28 | HTR5A ag conf inactive
CCCCCCCCOC(=O)CCc1c(C)[nH]c(=S)[nH]c1=O	HTR5A ag ctr 15 | MOR-DOR ag-2 inactive | HTR5A ag conf inactive
O=S(=O)(NCc1ccccc1)c1ccc(S(=O)(=O)N2CCCCC2)cc1	none
O=C(CSc1nnc(CNC(=O)c2ccccc2F)o1)NC1CCCC1	none
C/C(=N/NS(=O)(=O)c1ccc(Br)cc1)c1ccc(NC(=O)c2ccc(C)o2)cc1	HTR5A ag ctr 17 | MOR-DOR ag-2 inactive | HTR5A ag conf inactive

Screening results: PubChem BioAssay, The Scripps Research Institute Molecular Screening Center
